One assay has as its system CRL-7250. Nature of the assay: Cytotoxic Profiling of Annotated Libraries Using Quantitative High-Throughput Screening (AID 1296008). Also: potency is read from the fitted curve at half-maximal effect. As to max response: % is scaled to controls: 0 for no effect and ±100 for the full control effect. The following applies: Five cell lines viability, CellTiter-Glo ATP luminescence, 48-72 h; max response: active compounds read low. The essentials:
(§1)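 Compounds were pin-transferred onto cells and incubated 48 or 72 hr at 37 degree Celsius, 95% humidity. CellTiter-Glo was added, plates sat 10 min at room temperature, then ATP-coupled luminescence was imaged as the viability read-out.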

A further assay has as its system HEK293. Described as above. The following applies: Five cell lines viability, CellTiter-Glo ATP luminescence, 48-72 h; max response: active compounds read low. The essentials:
as §1

In assay [1] the test system is HaCat. The assay is described as above. The following applies: Five cell lines viability, CellTiter-Glo ATP luminescence, 48-72 h; max response: active compounds read low. The essentials:
as §1
On the technique in general: In ATP-based viability assays light output follows the ATP content of the culture.

The test system of another assay is KB-3-1. The assay is described as above. The following applies: Five cell lines viability, CellTiter-Glo ATP luminescence, 48-72 h; max response: active compounds read low. The essentials:
as §1

The test system of another assay is NIH3T3. The assay is described as above. The following applies: Five cell lines viability, CellTiter-Glo ATP luminescence, 48-72 h; max response: active compounds read low. The method, boiled down:
as §1

Assay [2] concerns HACAT. The assay is described as follows: qHTS assay to identify novel small-molecules to repurpose for Merkel cell carcinoma treatment (AID 1296009). The following applies: MCC and control cell lines, CellTiter-Glo viability, 72 h; at 44.8 µM (top of the series) unless noted. The essentials: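 qHTS format: cells treated with library compounds in DMSO across 8 (NPC) or 11 (MIPE) concentrations. Readout after 72 hr at 37 degree celsius was CellTiter-Glo luminescence.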
A general note: In qHTS, concentration-response curves come from the screen itself.

SMILES strings stand for the structures. Results filed as inconclusive are left out. Values without a mark were called inactive. Calls of active or inactive are those of the source. Calls follow the shape of the dose curve; as a rule, active = well fitted inhibition curve with a large enough effect; inconclusive = small, poorly fitted or top-dose-only effect; inactive = flat fitted curve, though single readings scatter.
Also: nearly all actives have a fitted effect of over 60% in size.

On to `COC(=O)C(CC1CCCC1)c1ccc(S(C)(=O)=O)cc1` (stereo not drawn), for which the call with CRL-7250, with HaCat [1], in the assay on KB-3-1 and in the assay with HACAT [2] was inactive. Further, the max response in the assay on HEK293 was 0.176%; in the assay with NIH3T3 it was 2.5%.

Regarding `NC1Nc2ccccc2C1(N)CC1NC(=O)C(Cc2ccccc2)NC(=O)C(Cc2ccccc2)NC1=O` (stereo not drawn), the max response in the assay with CRL-7250 is -1.59%; in the assay on HEK293, -40.7%; in the assay on KB-3-1 it was 2.51%; in the assay with NIH3T3, 1.33%. The molecule was called inactive in the assay on HaCat [1]. Moreover, the outcome in the assay on HACAT [2] was “inactive [at 17.4 µM]”.

Regarding `O=C(C1OC1/C=C/c1ccc2c(c1)OCO2)N1CCCCC1` (stereo not drawn), the max response in the assay with CRL-7250 was 3.99%; in the assay on HEK293 it was -7.74%; in the assay on KB-3-1, 5.97%; in the assay with NIH3T3 it was -1.01%. Also, the outcome with HaCat [1] and with HACAT [2] was inactive.

In the case of `CCC(C)(C)C1CCc2c(sc(NC(=O)c3ccc(Br)cc3)c2C#N)C1` (stereo not drawn), the max response in the assay with CRL-7250 is -2.34%; with HEK293, 2.37%; in the assay on NIH3T3, 3.88%. For the same molecule, the molecule was called inactive in the assay on HaCat [1], with KB-3-1 and in the assay on HACAT [2].

Take `COc1cc(OC)cc(-c2ccc3c(-c4ccc(F)cc4)[nH]nc3n2)c1`: the molecule was classed as inactive in the assay on CRL-7250, in the assay with HaCat [1], with KB-3-1 and in the assay on HACAT [2]. Also, the figures for the max response with HEK293 and in the assay on NIH3T3 were -28% and 0.976%, respectively.

On to `COC(=O)C1=COC(OC2OC(CO)C(O)C(O)C2O)C2C(C)C(OC(C)=O)C(OC(=O)c3ccccc3)C12` (stereo not drawn), for which the max response in the assay on CRL-7250 was -19.7%; in the assay with HEK293, -48.1%; with NIH3T3 it was -45.7%. Further, the molecule was classed as inactive in the assay on HaCat [1] and with KB-3-1. Moreover, the outcome with HACAT [2] is “inactive [at 17.4 µM]”.

Consider `CC1(C)CC[C@]2(C(=O)O)[C@H](O)C[C@]3(C)C(=CCC4[C@@]5(C)CC[C@H](O[C@@H]6OC[C@@H](O)[C@H](O)[C@H]6O)[C@@](C)(C(=O)O)C5CC[C@]43C)[C@@H]2C1` (stereo partly drawn), for which the max response with CRL-7250 was -5.63%; with HEK293, 0.0666%; in the assay on KB-3-1, 9.63%; in the assay on NIH3T3 it was 0.796%. The outcome in the assay with HaCat [1] was inactive. Also, the outcome with HACAT [2] was “inactive [at 17.4 µM]”.

With `CC(=O)OC[C@@]12C(=O)C[C@@H](C)[C@]3(C[C@@H](c4ccoc4)OC3=O)[C@H]1CC[C@H](OC(C)=O)[C@]21CO1`, the max response in the assay on CRL-7250 was -3.74%; with HEK293 it was -0.582%; with NIH3T3, -0.126%. Moreover, the result with HaCat [1] and in the assay with KB-3-1 was inactive. Further, the outcome with HACAT [2] is “inactive [at 17.4 µM]”.

Turning to `COc1cncc(C#Cc2ccccn2)c1`, the max response is 4.39% in the assay with CRL-7250, 2.17% with HEK293, -1.99% with KB-3-1 and -3.14% in the assay with NIH3T3. The call with HaCat [1] and in the assay with HACAT [2] was inactive.

Take `CC(=O)O[C@H]1[C@H](O[C@H]2CC[C@]34C[C@]35CC[C@]3(C)[C@@H]([C@@]6(C)CC[C@@H](C(C)(C)O)O6)[C@@H](O)C[C@@]3(C)[C@@H]5C[C@H](O[C@@H]3O[C@H](CO)[C@@H](O)[C@H](O)[C@H]3O)[C@H]4C2(C)C)OC[C@@H](OC(C)=O)[C@@H]1O`: the max response in the assay on CRL-7250 is -0.709%; in the assay with HEK293 it was -4%; with NIH3T3, 1.91%. Further, the molecule was called inactive in the assay on HaCat [1], in the assay on KB-3-1 and in the assay on HACAT [2].

Consider `O=C(N[C@@H]1CC[C@@H](c2cccc(F)c2F)CN(CC(F)(F)F)C1=O)N1CCC(n2c(=O)[nH]c3ncccc32)CC1`, for which the max response with CRL-7250 was -4.99%; in the assay with NIH3T3 it was -12.6%. Besides, in the assay with HEK293, the Potency was 16.4 µM (active). For the same molecule, the call in the assay with HaCat [1], in the assay with KB-3-1 and in the assay on HACAT [2] was inactive.

Consider `COC(=O)[C@H](Cc1cccc(C(=N)N)c1)[C@@H](C)NC(=O)c1ccc(-c2cc[n+]([O-])cc2)cc1`, for which the max response in the assay with CRL-7250 is -2.22%; with HEK293, 3.53%; with NIH3T3, 0.404%. Further, the result in the assay with HaCat [1], with KB-3-1 and in the assay with HACAT [2] was inactive.

On to `Cc1nc2ccccc2c(-c2ccc3c4c(ccnc24)CCO3)c1[C@H](OC(C)(C)C)C(=O)O`, for which the max response in the assay with CRL-7250 was -8%; in the assay on HEK293, 4.74%; with KB-3-1 it was -6.3%; with NIH3T3, -2.71%. The molecule was called inactive in the assay with HaCat [1] and with HACAT [2].

As to `C/C=C/C=C/C=C/C(=O)N(C)C(C(=O)NC(C)C(=O)N1CCCC1C(N)=O)C(C)C` (stereo not drawn), the values for the max response with CRL-7250, with HEK293 and in the assay on NIH3T3 were -4.46%, 2.9% and 0.323%, respectively. In addition, the molecule was called inactive in the assay with HaCat [1] and with KB-3-1. For the same molecule, in the assay on HACAT [2], the outcome was “inactive [at 17.4 µM]”.

`Oc1ccc2c(-c3c(-c4ccccn4)nn4c3CCC4)ccnc2c1`: the values for the max response in the assay with CRL-7250, with HEK293 and in the assay with KB-3-1 were -1.66%, -21.7% and -4.91%, respectively. For the same molecule, the molecule was classed as inactive in the assay with HaCat [1] and with HACAT [2]. The Potency in the assay on NIH3T3 was 13 µM (active).

For the molecule `O=c1[nH]ccc2nc(-c3ccc(CN4CCC(c5nc(-c6ccccn6)n[nH]5)CC4)cc3)c(-c3ccccc3)cc12`, the molecule was classed as inactive in the assay on CRL-7250, with HaCat [1], in the assay on NIH3T3 and with HACAT [2]. For the same molecule, in the assay on HEK293, the Potency is 5.17 µM (active). Besides, in the assay with KB-3-1, the max response is -16.7%.

Consider `CC1=C2C[C@H]3OC(=O)[C@H](O)[C@@]4(O)[C@@H](C)[C@@H](O)[C@H](O)C([C@@]2(C)[C@H](O)[C@@H](O)C1)[C@@]34C` (stereo partly drawn), for which the max response was -2.09% with CRL-7250, -1.6% in the assay with HEK293, 9.81% with KB-3-1 and 2.2% with NIH3T3. In addition, the outcome with HaCat [1] and in the assay with HACAT [2] was inactive.

As for `Cc1ncc([N+](=O)[O-])n1C[C@H](O)CN1CCOCC1`, the result in the assay with CRL-7250, with HaCat [1], in the assay on KB-3-1 and in the assay with HACAT [2] was inactive. In addition, the max response is 2.87% in the assay on HEK293 and -3.55% in the assay with NIH3T3.

The values above are taken from PubChem BioAssay (NCATS).
